Test results taken from PubChem BioAssay (NCATS).
Records with an inconclusive call do not appear. The source made the active and inactive calls. Calls follow the shape of the dose curve; as a rule, active = well fitted curve in the direction sought with a large enough effect; inconclusive = small, poorly fitted or top-dose-only effect, or another doubt; inactive = no such curve, though single readings can be large; an effect the other way counts as inactive or inconclusive.

Key:
[1] = Cell Viability - LYMP2-004 (AID 966); also: nearly all actives have a fitted effect of over 65% in size
Summary of the method: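 AC50 values come from Hill modelling of concentration-dependent loss of intracellular ATP, measured by CellTiter-Glo luminescence. Human LYMP2-004 lymphoblastoid cells (2500/well) were exposed to compound for 24 h at 37 C.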

[2] = Cell Viability - LYMP2-005 (AID 967); also: series mostly up to about 92 µM
Summary of the method: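 CellTiter-Glo luminescence (cellular ATP) read-out; LYMP2-005 lymphoblastoid cells, 2500/well, 5 h pre-incubation, then 24 h compound exposure at 37 C in complete medium. Tetraoctylammonium bromide positive control; AC50 by standard Hill fit.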

[3] = Cell Viability - LYMP2-009 (AID 968); also: series mostly up to about 92 µM; nearly all actives have a fitted effect of over 55% in size
[4] = Cell Viability - LYMP2-011 (AID 969); also: nearly all actives have a fitted effect of over 60% in size
Summary of the method: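 Cytotoxicity qHTS with ATP content as read-out: lymphoblastoid cells (2500/well) exposed to compound for 24 h at 37 C, then luciferase luminescence measured. Concentration-response data fitted with the standard Hill equation to give AC50.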

[5] = Cell Viability - LYMP2-013 (AID 970); also: series mostly up to about 92 µM; nearly all actives have a fitted effect of over 55% in size
Summary of the method: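 qHTS cytotoxicity: ATP-dependent luminescence (CellTiter-Glo, 30 min room temperature) read after 24 h compound exposure at 37 C of 2500 LYMP2-013 lymphoblastoid cells per well. Concentration-response fitted with Hill equation to give AC50.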

[6] = Cell Viability - LYMP2-015 (AID 971); also: nearly all actives have a fitted effect of over 55% in size
Summary of the method: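 Cytotoxicity readout: decrease in intracellular ATP (CellTiter-Glo luminescence) in 2500 LYMP2-015 lymphoblastoid cells/well after 24 h compound exposure at 37 C. Concentration-response data fitted with the standard Hill equation to give AC50.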

[7] = Cell Viability - LYMP2-017 (AID 972); also: series mostly up to about 92 µM; nearly all actives have a fitted effect of over 55% in size
Summary of the method: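 CellTiter-Glo luminescence (cellular ATP, 30 min RT) measured cytotoxicity after 24 hr compound treatment at 37 C. Cells were a human lymphoblastoid line, LYMP2-017, plated at 2500/well and incubated 5 hr first; concentration-response fitted with Hill equation for AC50.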

[8] = Cell Viability - LYMP2-019 (AID 973); also: nearly all actives have a fitted effect of over 55% in size
Summary of the method: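 AC50 values come from Hill-equation fits of luminescent intracellular ATP (CellTiter-Glo, 30 min, room temperature) following 24 h compound exposure at 37 C. Cells: LYMP2-019 lymphoblastoid line, 2500 per well, in complete culture medium.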

[9] = Cell Viability - LYMP2-021 (AID 974); also: nearly all actives have a fitted effect of over 55% in size
Summary of the method: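 AC50 values come from Hill-equation fits to CellTiter-Glo luminescence (ATP content), read after 24 hour compound exposure at 37 C of 2500 LYMP2-021 lymphoblastoid cells/well; tetraoctylammonium bromide as positive control.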

[10] = Cell Viability - LYMP2-023 (AID 975)
Summary of the method: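 Intracellular ATP, read by CellTiter-Glo luminescence, reports viability after 24 hr compound exposure at 37 C. 2500 lymphoblastoid cells/well (LYMP2-023) seeded 5 hr beforehand; Hill fits give AC50; positive control tetraoctylammonium bromide.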

Measured: Potency

c1ccc(Nc2ccccc2)cc1
inactive: all assays above

CC(=O)c1nccs1
inactive: all assays above

C=C(C)C(=O)OCCCCCCCCCC
not listed: [10]
inactive: all other assays above

CCCCC=O
not listed: [10]
inactive: all other assays above

CCCCOCCOCCSC#N
not listed: [10]
inactive: all other assays above

CC(C)CO
not listed: [9] | [10]
inactive: all other assays above

Cc1ccc(C)c([N+](=O)[O-])c1
inactive: all assays above

CC(C)=CCl
inactive: all assays above

Cc1ccc(CO)cc1
not listed: [10]
inactive: all other assays above

NC(=O)NC(N)=O
inactive: all assays above

CCCCCCCCCCCCC1CO1 (centres undefined)
not listed: [10]
inactive: all other assays above

C=C(C)C(=O)OC
inactive: all assays above

Oc1cccc(Nc2ccccc2)c1
not listed: [10]
inactive: all other assays above

CCOc1cccc(N)c1
inactive: all assays above

Cc1ccc(S(=O)(=O)NC2CCCCC2)cc1
inactive: all assays above

Nc1ccccc1[N+](=O)[O-]
not listed: [10]
inactive: all other assays above

CC(=O)c1ccc([N+](=O)[O-])cc1
inactive: all assays above

CNC(=O)N(c1ccccc1)c1ccccc1
inactive: all assays above

CSc1ccc(C=O)cc1
inactive: all assays above

CC(=O)OC(C)C
inactive: all assays above

O=C(O)c1ccc(C(=O)O)cc1
not listed: [10]
inactive: all other assays above

Cc1ccc(C)c(N)c1
not listed: [10]
inactive: all other assays above

ClCCl
inactive: all assays above

Cc1ccccc1Br
not listed: [10]
inactive: all other assays above

O=C(O)CN(CC(=O)O)CC(=O)O
not listed: [10]
inactive: all other assays above

O=C(O)/C=C/C(=O)O
not listed: [9] | [10]
inactive: all other assays above

CC(C)(c1cc(Br)c(OCC(Br)CBr)c(Br)c1)c1cc(Br)c(OCC(Br)CBr)c(Br)c1 (centres undefined)
inactive: all assays above

S=C([S-])NCCNC(=S)[S-].[Zn+2]
inactive: all assays above

CC/C=C1/OC(=O)c2ccccc21
inactive: all assays above

CCCC(Cl)CCCC(Cl)CCC(Cl)CCC(Cl)CCC(Cl)CCCC(Cl)CCC (centres undefined)
not listed: [10]
inactive: all other assays above

CC(C)C=O
not listed: [10]
inactive: all other assays above

CCCCOCCOCCOCCCC
not listed: [9] | [10]
inactive: all other assays above

O=C1NC(=O)c2cc([N+](=O)[O-])ccc21
inactive: all assays above

CCCCC(=O)N(C)C
inactive: all assays above

CCCCCCCCC
not listed: [10]
inactive: all other assays above

Nc1cccc2c(=O)[nH][nH]c(=O)c12
not listed: [10]
inactive: all other assays above

CC(O)CC(C)O (centres undefined)
inactive: all assays above

C[C@@H]1CC2(OC[C@]3(C)O[C@H]23)O[C@H]2C[C@@]3(C)[C@@H]4CC[C@H]5C(C)(C)C(O[C@@H]6OC[C@@H](O)[C@H](O)[C@H]6O)CC[C@@]56C[C@@]46CC[C@]3(C)[C@@H]12 (some centres undefined)
inactive: all assays above

CC(=O)Nc1cccc(N)c1
inactive: all assays above

O=[N+]([O-])c1ccc(Cl)cc1Cl
inactive: all assays above

CC(=O)OC(C)=O
inactive: all assays above

CC1(N)CCC(C(C)(C)N)CC1 (centres undefined)
inactive: all assays above

CCC=O
inactive: all assays above

Cc1ccc2ccccc2c1[N+](=O)[O-]
inactive: all assays above

N#CCc1ccccc1[N+](=O)[O-]
inactive: all assays above

CC/C=C/C#N
inactive: all assays above

O=C(O)c1cccc(Cl)c1Cl
inactive: all assays above

O=[N+]([O-])c1cccc(C(F)(F)F)c1
inactive: all assays above

CCN(CC)c1cccc(O)c1
inactive: all assays above

CNC(=O)c1ccccc1
inactive: all assays above

CCCCCCCCN
inactive: all assays above

COC(=O)CCCC(=O)OC
inactive: all assays above

CC(C)N=C=NC(C)C
inactive: all assays above

O=C(Cl)c1c(Cl)cccc1Cl
inactive: all assays above

C1COC1
inactive: all assays above

CCOCCOCC
inactive: all assays above

C=Cc1ccccn1
inactive: all assays above

O=[N+]([O-])c1c(Cl)cc(Cl)cc1Cl
inactive: all assays above

CCCOCC(C)OCC(C)O (centres undefined)
inactive: all assays above

NC(=O)CCCCC(N)=O
inactive: all assays above

CC=O
inactive: all assays above

Clc1ccc(Cl)c(Cl)c1Cl
inactive: all assays above

Cc1cccc(C)c1[N+](=O)[O-]
inactive: all assays above

Cc1ccc(Cl)cc1
inactive: all assays above

c1ccc(Oc2ccccc2)cc1
inactive: all assays above

CCOCCO
inactive: all assays above

CC(=O)Nc1ccc(N)cc1
inactive: all assays above

C=CC(=O)NC(C)C
inactive: all assays above

NS(=O)(=O)O
inactive: all assays above

CCC(O)C(C)(C)C (centres undefined)
inactive: all assays above

O=[N+]([O-])c1ccc(NCCO)c(OCCO)c1
inactive: all assays above

O=Cc1ccc(Cl)cc1
inactive: all assays above

CC/C(C)=N/O
inactive: all assays above

O=Cc1cccc(Br)c1
inactive: all assays above

Nc1cc([N+](=O)[O-])ccc1C(=O)O
inactive: all assays above

Cc1nc2ccc(Cl)cc2[nH]1
inactive: all assays above

Nc1cc(S(=O)(=O)O)ccc1O
inactive: all assays above

CCCCCCC(=O)O
inactive: all assays above

CCCCCO
inactive: all assays above

CCCCC(CC)CO (centres undefined)
inactive: all assays above

CCOc1cc(OCC)c(C(C)=O)cc1OCC
inactive: all assays above

C=CCCCCCC
inactive: all assays above

C1CCOC1
inactive: all assays above

CCC1CO1 (centres undefined)
inactive: all assays above

CCC(C)(C)OC
inactive: all assays above

COc1cccc(N)c1
inactive: all assays above

CCC(C)=O
inactive: all assays above

Cc1ccc(C(C)(C)C)cc1
inactive: all assays above

O=C1OC(=O)c2cc([N+](=O)[O-])ccc21
inactive: all assays above

CC(N)CN (centres undefined)
inactive: all assays above

C=CCOC(=O)COCCC(C)C
inactive: all assays above

NC(N)=S
inactive: all assays above

O=C(O)c1c(Cl)cccc1Cl
inactive: all assays above

CO[Si](CCCNCCC[Si](OC)(OC)OC)(OC)OC
inactive: all assays above

CC#N
inactive: all assays above

Cc1cccc2sc(N)nc12
inactive: all assays above

CNc1ccc([N+](=O)[O-])cc1
inactive: all assays above

C=CCCC
inactive: all assays above

CCNc1ccccc1
inactive: all assays above

Cc1ccc(C(=O)O)cc1
inactive: all assays above

CC(C=O)Cc1ccc(C(C)(C)C)cc1 (centres undefined)
inactive: all assays above

Cc1ccc([N+](=O)[O-])c(N)c1
inactive: all assays above

CC1CCCO1 (centres undefined)
inactive: all assays above

Nc1cc(Cl)c(N)c(Cl)c1
inactive: all assays above

Cc1cc(C)cc(O)c1
inactive: all assays above

O=c1[nH][nH]c(=O)c2cc([N+](=O)[O-])ccc12
inactive: all assays above

CC(C)C(C)C
inactive: all assays above

COC(=O)CCC(=O)OC
inactive: all assays above

NCCCCCCN
inactive: all assays above

Cc1ccccc1C=O
inactive: all assays above

CCOCC(=O)O
inactive: all assays above

CC(C)(C)c1ccc(OCC2CO2)cc1 (centres undefined)
inactive: all assays above

O=C(O)c1ccc(Cl)cc1Cl
inactive: all assays above

O=[N+]([O-])c1ccccc1CCO
inactive: all assays above
